Data from PubChem BioAssay (Tox21).
Unmarked numbers belong to inactive results. Results filed as inconclusive are left out. Entries that show only a call come without a potency. Activity calls are given as the source filed them. Unless noted, calls follow the shape of the dose curve; as a rule, active = well fitted curve in the direction sought with a large enough effect in the repeat runs; inconclusive = weak or mixed curves; inactive = no such curve, though single readings can be large; an effect the other way counts as inactive or inconclusive.

Columns and labels:
[1] = qHTS assay to identify small molecule agonists of H2AX (AID 1224845; active = well fitted activation curve with a large enough effect in the signal ratio in the repeat runs, not every such curve was filed as active; the % refers to the signal ratio; also: potency is read from the fitted curve at half-maximal effect)
Procedure, shortened: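 Wild-type CHO-K1 cells plated overnight, then exposed 3 hr at 37C to compounds at 15 concentrations (0.76% DMSO). Lysed, then HTRF anti-pH2AX(S139)-cryptate/anti-H2AX-d2 detection after 24 hr at room temperature; emissions 665 and 620 nm.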

[2] = qHTS assay to identify small molecule agonists of the hypoxia (HIF-1) signaling pathway (AID 1224846; active = well fitted activation curve with a large enough effect in the signal ratio in the repeat runs, not every such curve was filed as active; the % refers to the signal ratio; also: potency is read from the fitted curve at half-maximal effect)
Procedure, shortened: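 Agonist mode reporter screen. ME-180 cells stably expressing bla under HRE control received test compounds in DMSO for 17 hrs (37C, 5% CO2), and beta-lactamase activity was then detected with the CCF4-AM FRET substrate.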

[3] = qHTS assay to identify small molecule agonists of H2AX - cell viability counter screen (AID 1224847; calls by dose curve; also: nearly all actives have a fitted effect of over 30% in size; also: potency is read from the fitted curve at half-maximal effect)
Procedure, shortened: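 Counter-screen for viability: CellTiter-Glo ATP luminescence read after 3 h compound treatment (15-point titration, 0.76% DMSO final) of CHO-K1 cells at 37C, with 30 min room-temperature reagent incubation.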

[4] = qHTS assay to identify small molecule antagonists of the estrogen related receptor (ERR) signaling pathway from Tox21 library (AID 1224848); also: nearly all actives have a fitted effect of over 50% in size; also: potency is read from the fitted curve at half-maximal effect
Procedure, shortened: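 First, 2,000 ERR cells per well were plated and held 6 h at 37 C/5% CO2. Next, compounds in DMSO were pinned in and left 18 h at 37 C. Finally, ONE-Glo was added and luminescence read after 30 min at room temperature.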

[5] = qHTS assay to identify small molecule agonists of the estrogen related receptor (ERR) signaling pathway from Tox21 library (AID 1224849; calls by dose curve; also: nearly all actives have a fitted effect of over 15% in size); details: ERR reporter cell line, ONE-Glo luciferase, 18 h; at 92.4 µM (top of the series) unless noted
Procedure, shortened: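 Quantitative HTS in agonist format: NTP ERR cell line, compounds transferred in DMSO after 6 h plating, 18 h incubation at 37 C, ONE-Glo luminescence endpoint.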

[6] = qHTS RealTime-Glo MT Cell Viability Assay in HEK293 cells - 32 hour (AID 1224868); also: nearly all actives have a fitted effect of over 50% in size; also: potency is read from the fitted curve at half-maximal effect
Procedure, shortened: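 Assay medium contained NanoLuc luciferase plus cell-permeant prosubstrate, added with HEK293 cells at 600 cells/well. After 5 h at 37 C/5% CO2 compounds were added; plates stayed at 37 C for 40 h with serial luminescence reads.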

[7] = A CellTox Green Cytotoxicity Assay to monitor cytotoxicity in HEK293 cells - 0 hour (AID 1224869); also: nearly all actives have a fitted effect of over 50% in size
Procedure, shortened: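 Dead-cell fluorescence measured kinetically: asymmetric cyanine dye, HEK293, 600 cells/well, 5 h settle, 23 nL cpd/DMSO, 37 C, reads 0–40 h every 8 h.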

[8] = qHTS RealTime-Glo MT Cell Viability Assay in HepG2 cells - 24 hour (AID 1224867); also: nearly all actives have a fitted effect of over 50% in size; also: potency is read from the fitted curve at half-maximal effect
Procedure, shortened: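 qHTS, HepG2, 600 cells/well, RealTime-Glo (NanoLuc + prosubstrate) added with cells; 5 h preincubation; DMSO compound addition; 37 C; luminescence at 0/8/16/24/32/40 h.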

[9] = qHTS RealTime-Glo MT Cell Viability Assay in HepG2 cells - 40 hour (AID 1224870); also: nearly all actives have a fitted effect of over 50% in size; also: potency is read from the fitted curve at half-maximal effect
Procedure, shortened: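 HepG2 cells mixed with RealTime-Glo MT reagents (NanoLuc plus cell-permeant prosubstrate) were seeded at 600 cells/well, incubated 5 h at 37 C/5% CO2, then pinned with compounds in DMSO; nonlytic luminescence tracked viability during 40 h treatment.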

[10] = qHTS assay to identify small molecule agonists of the hypoxia (HIF-1) signaling pathway - cell viability counter screen (AID 1224844; calls by dose curve; also: nearly all actives have a fitted effect of over 50% in size; also: potency is read from the fitted curve at half-maximal effect)
Procedure, shortened: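 Viability counter screen: HRE-bla ME-180 cells plated 5 hrs before compound addition, treated 17 hrs at 37C and 5% CO2, then CellTiter-Glo added after the FRET reporter read; luminescence after 30 min.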

| Structure (SMILES) | Potency [1] | Potency [2] | Potency [3] | Potency [4] | activity change, positive = activation [5] | Potency [6] | Potency [7] | Potency [8] | Potency [9] | Potency [10] |
| --- | --- | --- | --- | --- | --- | --- | --- | --- | --- | --- |
| CCC1=C[C@@H]2CN(C1)Cc1c([nH]c3ccccc13)[C@@](C(=O)OC)(c1cc3c(cc1OC)N(C)[C@H]1[C@@](O)(C(=O)OC)[C@H](OC(C)=O)[C@]4(CC)C=CCN5CC[C@]31[C@@H]54)C2 | inactive | inactive | inactive | 18.8 µM (active) | -48.8% [at 42.5 µM] | 0.0151 µM (active) | inactive | – | – | – |
| O=C(Nc1cccc(Cl)c1)OCC#CCCl | 113 µM (active) | – | inactive | 30.6 µM (active) | – | 49 µM (active) | inactive | 49 µM (active) | 49 µM (active) | – |
| CCC(CN)=C(c1ccccc1)c1ccccc1 | inactive | inactive | inactive | – | – | inactive | – | inactive | inactive | – |
| COc1ccc(CN2CCN(C(c3ccc(F)cc3)c3ccc(F)cc3)CC2)c(OC)c1OC | inactive | – | 49.2 µM (active) | 13.3 µM (active) | -66.6% [at 42.5 µM] | 16.9 µM (active) | inactive | – | – | – |
| Cc1cc(=O)oc2cc(N(C)C)ccc12 | inactive | 49 µM (active) | inactive | inactive | – | – | inactive | – | inactive | – |
| COc1cc(-c2nc(NC(=O)c3cc4cc(C)cc(C)c4n3CC(=O)O)sc2CCC2CCCCC2)c(OC)cc1Cl | – | – | – | 31.5 µM (active) | -61.8% | 25.2 µM (active) | inactive | 40 µM (active) | 40 µM (active) | 25.2 µM (active) |
| CCCCC(CC)COC(=O)c1ccccc1C(=O)O (configuration not stated) | inactive | inactive | inactive | – | -12.5% | – | inactive | inactive | inactive | – |
| COc1ccc(C(=O)/C(Br)=C\C(=O)O)cc1 | 31.8 µM (active) | inactive | – | inactive | – | 38.9 µM (active) | inactive | – | – | – |
| CCCCCOc1ccccc1/C(=C\SC)n1ccnc1 | – | – | – | 21.1 µM (active) | -47.2% [at 42.5 µM] | – | – | inactive | inactive | 21.3 µM (active) |
| CCCCN1C(=O)[C@@H]([C@H](O)C2CCCCC2)NC(=O)C12CCN(Cc1ccc(Oc3ccc(C(=O)O)cc3)cc1)CC2 | inactive | inactive | inactive | – | – | inactive | inactive | inactive | inactive | – |
| CCc1oc2ccccc2c1C(=O)c1cc(Br)c(O)c(Br)c1 | – | – | – | – | – | – | – | – | inactive | inactive |
| CC(C)C(C)(C)C(C)(C)C(C)(C)S | inactive | inactive | inactive | – | – | inactive | – | inactive | – | – |
| Cc1ccc(O)c2ncccc12 | – | – | – | 18.8 µM (active) | -58.3% [at 42.5 µM] | inactive | inactive | inactive | inactive | inactive |
| C[C@@H]1C[C@H]2[C@@H]3CCC4=CC(=O)C=C[C@]4(C)[C@@]3(Cl)[C@@H](O)C[C@]2(C)[C@@]1(OC(=O)c1ccco1)C(=O)CCl | inactive | – | inactive | 13.3 µM (active) | – | inactive | inactive | – | – | – |
| [O-][n+]1ccccc1SSc1cccc[n+]1[O-] | – | – | – | 0.259 µM (active) | -64% [at 19 µM] | 1.31 µM (active) | – | 0.208 µM (active) | 0.165 µM (active) | 0.117 µM (active) |
| COCCCC/C(=N\OCCN)c1ccc(C(F)(F)F)cc1 | inactive | inactive | inactive | inactive | -2.43% [at 42.5 µM] | – | inactive | inactive | inactive | – |
| O=C1CCCCCN1SSN1CCCCCC1=O | – | – | – | 54.5 µM (active) | -43.7% | inactive | inactive | – | – | 43.6 µM (active) |
| Oc1c(Cl)cc(Cl)c2cccnc12 | 39.1 µM (active) | – | inactive | 9.44 µM (active) | -66% [at 42.5 µM] | – | inactive | – | inactive | – |
| C=C(C)C(=O)OCC(O)COc1ccc(C(C)(C)c2ccc(OCC(O)COC(=O)C(=C)C)cc2)cc1 (configuration not stated) | inactive | – | 35.7 µM (active) | 27.3 µM (active) | -80.3% | 12.3 µM (active) | inactive | 19.5 µM (active) | – | – |
| C=CC(=O)OCC(CO)(COCC(COC(=O)C=C)(COC(=O)C=C)COC(=O)C=C)COC(=O)C=C | – | – | – | – | – | – | inactive | – | 4.31 µM (active) | 2.16 µM (active) |
| CCCC(C)c1ccccc1O (configuration not stated) | inactive | inactive | 80 µM (active) | – | – | inactive | inactive | inactive | inactive | – |
| N#CSc1ccc(N)c([N+](=O)[O-])c1 | inactive | – | inactive | 43.5 µM (active) | -63.3% | 49.3 µM (active) | inactive | – | inactive | – |
| On1ccccc1=S | – | – | – | 1.21 µM (active) | – | 4.32 µM (active) | inactive | 0.544 µM (active) | 0.485 µM (active) | 0.432 µM (active) |
